Laboratory results reported in PubChem BioAssay (NCI).
About 83,000 compounds went through this panel and 20% of them were active in at least one assay; those are over-represented in the sample as a whole.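 Interpretation: 100, growth as untreated; towards 0, rising growth inhibition; 0, no net growth; 0 to -100, cell death. Compounds scoring below 10 were considered active.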 Active and inactive are the calls of the source.

What was measured:
Test in all cases: NCI-60 one-dose screen, 48 h (100 = growth as untreated, 0 = no growth, -100 = all killed)
T-47D breast = settings: 10 µM unless noted
BT-549 breast = settings: 10 µM unless noted
MDA-MB-435 melanoma = settings: 10 µM unless noted
SW-620 colon = settings: 10 µM unless noted
MCF7 breast = settings: 10 µM unless noted
HCT-116 colon = settings: 10 µM unless noted
HCC-2998 colon = settings: 10 µM
KM12 colon = settings: 10 µM unless noted

Measured: growth

CN1C/C=C\CCOc2cccc(c2)-c2ccnc(n2)Nc2cccc(c2)C1
active: T-47D breast -42.4% | BT-549 breast -69.4% | MDA-MB-435 melanoma -85.2% | SW-620 colon -5.5% | MCF7 breast -33% | HCT-116 colon -50% | HCC-2998 colon -40% | KM12 colon -53.3%

C[C@@]1(C(=O)Nc2ccc(F)nc2)CCCN1c1nc(Nc2cc(C3CC3)[nH]n2)c2cccn2n1
inactive: BT-549 breast 27.3% | MDA-MB-435 melanoma 38.1% | SW-620 colon 16.4% | MCF7 breast 17.9% | HCC-2998 colon 42.2%
active: T-47D breast 7.7% | HCT-116 colon 7.82% | KM12 colon -23.6%

C=C1C[C@H](O)[C@H](Br)C(C)(C)[C@@]12CCC(C)=C(Cl)C2
inactive: T-47D breast 28.7% | BT-549 breast 26.4% | SW-620 colon 29.8% | MCF7 breast 16.3% | HCC-2998 colon 42.3% | KM12 colon 13.7%
active: MDA-MB-435 melanoma 9.73% | HCT-116 colon 9.9%

N#Cc1c(-c2ccc(Cl)cc2)csc1NC(=O)Nc1cccc(C(F)(F)F)c1
active: T-47D breast -5.74% | HCT-116 colon 1.8%
inactive: BT-549 breast 26.3% | MDA-MB-435 melanoma 14.1% | SW-620 colon 22.7% | MCF7 breast 12.8% | HCC-2998 colon 19.9% | KM12 colon 12.9%

CCS(=O)(=O)N1CCN(c2ccc(Nc3ncc(C(N)=O)c(NC4CC4)n3)cc2)CC1
inactive: T-47D breast 99.1% | BT-549 breast 67% | MDA-MB-435 melanoma 68.7% | SW-620 colon 60.1% | MCF7 breast 68.5% | HCT-116 colon 49.2% | HCC-2998 colon 98.3% | KM12 colon 24.5%

Cc1cc2c(-c3nc4ccccn4c3NC3CCCCC3)c(O)c(O)cc2c(O)c1-c1c(C)cc2c(-c3nc4ccccn4c3NC3CCCCC3)c(O)c(O)cc2c1O
inactive: T-47D breast 11.9% | BT-549 breast 30.1% | MDA-MB-435 melanoma 27.5% | SW-620 colon 28.9% | MCF7 breast 43% | HCT-116 colon 14.2% | HCC-2998 colon 46.2% | KM12 colon 29.6%

CCOc1cc2ncc(C#N)c(Nc3ccc(OCc4ccccn4)c(Cl)c3)c2cc1NC(=O)/C=C/CN(C)C
inactive: T-47D breast 15.9% | BT-549 breast 39.4% | HCC-2998 colon 50.8%
active: MDA-MB-435 melanoma -87.7% | SW-620 colon -63.9% | MCF7 breast -6.35% | HCT-116 colon -81.2% | KM12 colon -60%

COc1cc(N2CCC(N3CCN(C)CC3)CC2)ccc1Nc1ncnc(Nc2ccccc2S(=O)(=O)C(C)C)n1
inactive: T-47D breast 74.7% | BT-549 breast 104% | MDA-MB-435 melanoma 108% | SW-620 colon 100% | MCF7 breast 88.6% | HCT-116 colon 88.2% | HCC-2998 colon 97.3% | KM12 colon 109%

O=C1C=CC2(NN=C(c3ccccc3)N2c2cccc(Cl)c2)C(Cl)=C1 (stereo not given)
inactive: T-47D breast 37.9% | BT-549 breast 88.5% | MDA-MB-435 melanoma 86.3% | SW-620 colon 90.2% | MCF7 breast 79% | HCT-116 colon 73.4% | HCC-2998 colon 105% | KM12 colon 78.1%

CCCCN1C(=O)c2cccc3c(-c4ccc5c(c4)ncn5C4CCCCC4)ccc(c23)C1=O
inactive: T-47D breast 81.9% | BT-549 breast 99.4% | MDA-MB-435 melanoma 109% | SW-620 colon 107% | MCF7 breast 96.7% | HCT-116 colon 91.7% | HCC-2998 colon 102% | KM12 colon 92.2%

N#Cc1c(C(F)(F)F)cc(Nc2ccc3nc(NCCN4CCCC4)oc3c2)n2c1nc1ccccc12
inactive: T-47D breast 66.9% | BT-549 breast 72.3% | MDA-MB-435 melanoma 90.8% | SW-620 colon 37.4% | MCF7 breast 38.9% | HCT-116 colon 17.9% | HCC-2998 colon 68% | KM12 colon 73.9%

CC(=O)C1=C(C)NC(SCc2nnc(-c3ccc(C)cc3)o2)=NC1c1ccc(F)cc1 (stereo not given)
inactive: T-47D breast 74.4% | BT-549 breast 86.1% | MDA-MB-435 melanoma 107% | SW-620 colon 110% | MCF7 breast 95.4% | HCT-116 colon 93.6% | HCC-2998 colon 104% | KM12 colon 100%

CC1(O)CCC(Nc2cc(-c3ccc(C(F)(F)F)cc3)c(C#N)c3nc4ccccc4n23)CC1 (stereo not given)
inactive: T-47D breast 53% | BT-549 breast 38.2% | MDA-MB-435 melanoma 64.7% | SW-620 colon 90.5% | MCF7 breast 43.9% | HCT-116 colon 53.6% | HCC-2998 colon 86.5% | KM12 colon 68.7%

CCN(CCCOc1ccc2c(Nc3cc(CC(=O)Nc4cccc(F)c4)[nH]n3)ncnc2c1)CCOP(=O)(O)O
inactive: T-47D breast 73.6% | BT-549 breast 75.9% | MDA-MB-435 melanoma 69.2% | SW-620 colon 35.8% | MCF7 breast 46.6% | HCT-116 colon 47.5% | HCC-2998 colon 61.4% | KM12 colon 21.4%

C=C1C(=O)O[C@H]2[C@H]1CC/C(CNC(=O)c1cc3cc(OC)ccc3[nH]1)=C\CC[C@@]1(C)O[C@@H]21
inactive: KM12 colon 25.4%
active: T-47D breast -46.3% | BT-549 breast -68.1% | MDA-MB-435 melanoma -48.1% | SW-620 colon -72.3% | MCF7 breast -29.6% | HCT-116 colon -81.3% | HCC-2998 colon -90.3%

CN1CCN(CCCOc2cccc3nc(Nc4ccc(Cl)c(C(F)(F)F)c4)ccc23)CC1
inactive: T-47D breast 16.4% | BT-549 breast 59.1%
active: MDA-MB-435 melanoma -21.4% | SW-620 colon -54.8% | MCF7 breast -67.3% | HCT-116 colon -82.7% | HCC-2998 colon -90.8% | KM12 colon -78%

C/C(=C(/c1ccc(Cl)cc1)c1ccc(OCCN2CCCCCC2)cc1)c1ccccc1
inactive: T-47D breast 71.1% | BT-549 breast 84.4% | MDA-MB-435 melanoma 92.6% | SW-620 colon 54% | MCF7 breast 76% | HCT-116 colon 50% | HCC-2998 colon 93.8% | KM12 colon 30.7%

CCCCn1c(C)nc2cc(Nc3nc(N4CCCCC4)nc4nc[nH]c34)ccc21
inactive: BT-549 breast 18% | MDA-MB-435 melanoma 37.4% | SW-620 colon 79% | MCF7 breast 32.5% | HCT-116 colon 48.8% | HCC-2998 colon 66.2% | KM12 colon 38.1%
active: T-47D breast 6.78%

O=C1CC(c2ccc(Cl)cc2)c2ncn(-c3cccc(Cl)c3)c2N1 (stereo not given)
active: MDA-MB-435 melanoma -16.8%
inactive: T-47D breast 68.7% | BT-549 breast 52.5% | SW-620 colon 26% | MCF7 breast 61.2% | HCT-116 colon 19.1% | HCC-2998 colon 77.4% | KM12 colon 54.1%

Cc1cc(N2CCOCC2)nc(N(CCNc2ccnc3cc(Cl)ccc23)Cc2cccs2)n1
inactive: SW-620 colon 19.5% | MCF7 breast 18.2% | KM12 colon 26.4%
active: T-47D breast -29.6% | BT-549 breast -16.3% | MDA-MB-435 melanoma -1.4% | HCT-116 colon -25.1% | HCC-2998 colon -12.7%

CCc1nc2cc(F)c(/C=C/C(=O)NO)cc2c(=O)n1CCc1ccccc1
active: T-47D breast 2.26% | SW-620 colon 9.97% | HCT-116 colon 5.01%
inactive: BT-549 breast 28.8% | MDA-MB-435 melanoma 23.8% | MCF7 breast 12.3% | HCC-2998 colon 37.3% | KM12 colon 25.6%

CC1(COc2ccc3c(c2)ncn3-c2ccc3cccc(N4CCC(N)CC4)c3n2)COC1
inactive: T-47D breast 81.7% | BT-549 breast 43.1% | MDA-MB-435 melanoma 65.5% | HCC-2998 colon 31.2%
active: SW-620 colon 1.95% | MCF7 breast -10.1% | HCT-116 colon -45.6% | KM12 colon 6.35%

CCN1CCN(c2cc(C)nc(N(CCCNc3ccnc4cc(Cl)ccc34)Cc3cccs3)n2)CC1
active: T-47D breast -18.7% | BT-549 breast -20.6% | MDA-MB-435 melanoma -79.8% | SW-620 colon -8.17% | HCC-2998 colon -27.2%
inactive: MCF7 breast 12.3% | HCT-116 colon 10.8% | KM12 colon 35.4%

O=C(c1ccc(F)c(F)c1Nc1ccc(I)cc1F)N1CC(O)([C@@H]2CCCCN2)C1
active: HCT-116 colon 5.24% | HCC-2998 colon -51.9%
inactive: T-47D breast 11.8% | BT-549 breast 47.1% | MDA-MB-435 melanoma 21% | SW-620 colon 17.5% | MCF7 breast 14.1% | KM12 colon 12.1%

COc1cc(Nc2ncc(F)c(Nc3ccc4c(n3)N(COP(=O)(O)O)C(=O)C(C)(C)O4)n2)cc(OC)c1OC
inactive: T-47D breast 14.4% | MDA-MB-435 melanoma 26.5% | SW-620 colon 38.2% | MCF7 breast 25.7% | HCT-116 colon 22.1% | HCC-2998 colon 66.8% | KM12 colon 11.7%
active: BT-549 breast 1.78%

N#Cc1c(-c2ccc(C(F)(F)F)cc2)cc(NCC2CCS(=O)(=O)CC2)n2c1nc1ccccc12
inactive: T-47D breast 64.3% | BT-549 breast 64.9% | MDA-MB-435 melanoma 92.8% | SW-620 colon 93.3% | MCF7 breast 85.6% | HCT-116 colon 74.9% | HCC-2998 colon 91.9% | KM12 colon 98.4%

C=CCn1c(=O)c2cnc(Nc3ccc(N4CCN(C)CC4)cc3)nc2n1-c1cccc(C(C)(C)O)n1
active: BT-549 breast 1.3% | MDA-MB-435 melanoma -61.7% | HCT-116 colon 2.48% | HCC-2998 colon 9.01% | KM12 colon 0.327%
inactive: T-47D breast 36.4% | SW-620 colon 14.6% | MCF7 breast 15.7%

Cc1[nH]n(C(N)=S)c(=O)c1N=Nc1ccc(S(=O)(=O)Nc2ccncn2)cc1
inactive: T-47D breast 109% | BT-549 breast 143% | MDA-MB-435 melanoma 136% | SW-620 colon 102% | MCF7 breast 88.1% | HCT-116 colon 112% | HCC-2998 colon 105% | KM12 colon 99.5%

NC1=Nc2ccccc2N(O)N1
inactive: T-47D breast 87.1% | BT-549 breast 95% | MDA-MB-435 melanoma 106% | SW-620 colon 105% | MCF7 breast 94.2% | HCT-116 colon 93.3% | HCC-2998 colon 91.3% | KM12 colon 104%

Cn1c(=O)c(F)c(Nc2ccc(I)cc2F)c2c(=O)n(C[C@@H](O)CO)cnc21
active: HCT-116 colon 9.17% | HCC-2998 colon -37.7%
inactive: T-47D breast 63.7% | BT-549 breast 60.6% | MDA-MB-435 melanoma 44.3% | SW-620 colon 21.6% | MCF7 breast 83.8% | KM12 colon 19.9%
